# Measurements taken from PubChem BioAssay AID1850 (Southern Research Specialized Biocontainment Screening …, 2009).
# The campaign covered roughly 310,000 compounds. About 1,000 (0.32%) were called active. Not all results are given here. Measured potencies and affinities stand elsewhere. Unmarked numbers belong to inactive results. No rule for the calls is given here.
# Test: Inhibition of PhoP regulon, Salmonella typhi GFP reporter cells, confirmation, 4 h (AID 1850);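 also: 0% = induced wells with vehicle and 100% = uninduced wells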
# Conditions: Salmonella Typhi PhoP-promoter GFP reporter, fluorescence, at 50 µM, active compounds read high
row,SMILES,inhibition [%]
1,CC(=O)c1c(C)[n+]([O-])c2ccc3c(non3O)c12,14.6
2,CCOC(=O)c1c(C)[n+]([O-])c2ccc3c(non3O)c12,-9.19
3,CCCn1c(SCC(=O)OCc2ccccc2)nc2c1c(=O)n(C)c(=O)n2C,-3.63
4,Cc1ccc(S(=O)(=O)N(C)C)cc1NC(=O)COC(=O)/C=C/c1ccc2ccccc2n1,-5.07
5,CCOc1ccc(NC(=O)C(=O)NCCN2CCN(S(=O)(=O)c3ccccc3)CC2)cc1,3.61
6,O=C1[C@@H]2C(c3cccnc3)=NO[C@@H]2C(=O)N1c1ccc(Br)cc1,-5.51
7,COc1cc2cccc(OC)c(=O)c2c(O)c1OC,-19.1
8,Oc1cccc2cc3cccc(O)c3c(O)c12,7.19
9,Cc1ccc(S(=O)(=O)NCC2CCC(C(=O)N3CCN(C)CC3)CC2)cc1 (stereo not given),5.88
10,CC(C)(C)Cc1nnc(NS(=O)(=O)c2ccc([N+](=O)[O-])cc2)s1,-2.4
11,CC(Nc1nc(N2CCN(S(C)(=O)=O)CC2)nc2ccccc12)c1ccccc1 (stereo not given),-4.59
12,OCCNc1nc(N2CCCCC2)nc2ccccc12,4.37
13,CC(Nc1nc(N2CCNCC2)nc2ccccc12)c1ccccc1 (stereo not given),17.9
14,CC(Nc1nc(-c2ccccc2)nc2ccccc12)c1ccccc1 (stereo not given),18
15,CC(C)S(=O)(=O)c1nsc2nc(=O)c(/C=C3\C=Nc4ccccc43)c(N)n12,-9.31
16,Cc1occc1C(=O)NNC(=O)Nc1ccc([N+](=O)[O-])cc1,0.48
17,CC(C)(Oc1ccc(Cl)cc1)C(=O)NCCN1C(=O)S/C(=C/c2cccnc2)C1=O,-8.14
18,O=C(CN1CCN(Cc2ccc3c(c2)OCO3)CC1)Nc1ccc(F)cc1,2.19
19,O=C(O)C1C2C=CC(O2)C1C(=O)NCc1ccc2c(c1)OCO2 (stereo not given),4.49
20,O=C(O)C(Cc1c[nH]c2ccccc12)NS(=O)(=O)c1ccc2ccccc2c1 (stereo not given),-4.9
